# Screening data as filed in PubChem BioAssay.
# Sampled rows, rich in hits. Any-hit rate of the full collection: about 11%.
# CBFb RUNX1 block = inhibitors of human CBF-beta and RUNX1 interaction; AlphaScreen CBFb-His/RUNX1-biotin binding, biochemical; Potency, µM (highest dose often 59.8 µM), without a hit: at the top dose activity, negative = inhibition, actives largely listed as inhibitors; AID 1477; 230,000 tested, under 10 active; Q01196+Q13951; note: % of control where 0% means no effect
#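 Proteins preincubated together for 20 min at RT before compound addition; 15 min later, nickel and streptavidin beads were added and left 90 min prior to AlphaScreen measurement.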
# HTT aggregate = mutant huntingtin aggregation inhibition; 220,000 compounds, 1.1% hits; PC12 HttQ103-GFP aggregates, Acumen cytometry, 40 h; Potency, µM (highest dose often 46.1 µM), for the others: at the highest dose activity change, negative = inhibition, usual class: inhibitors; note: potency is the fitted concentration of half-maximal effect; % is set by controls: 0 for no effect and ±100 for the full control effect; nearly all actives have a fitted effect of over 60% in size
#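 PC12/HTTQ103-GFP, ecdysone-inducible; teb 100 nM; cpd qHTS titration; GFP aggregates read on laser cytometer, Ex 488/Em 500-530 nm.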
# ALDH1A1 block = blocks purified human ALDH1A1 activity; P00352; Purified ALDH1A1, NADH fluorescence, propionaldehyde substrate; Potency, µM (series often up to 75.3 µM), without a hit: at the top dose activity, negative = inhibition, usual class: inhibitors; 220,000 compounds, 7.3% hits; AID 1030; active = well fitted inhibition curve with a large enough effect, not every such curve was filed as active; inconclusive = small, poorly fitted or top-dose-only effect, or another doubt; inactive = no such curve, though single readings can be large or run the other way;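 note: potency is the fitted concentration of half-maximal effect; plate controls were no enzyme wells and a reference inhibitor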
# Target sequence (P00352 whole entry, looked up): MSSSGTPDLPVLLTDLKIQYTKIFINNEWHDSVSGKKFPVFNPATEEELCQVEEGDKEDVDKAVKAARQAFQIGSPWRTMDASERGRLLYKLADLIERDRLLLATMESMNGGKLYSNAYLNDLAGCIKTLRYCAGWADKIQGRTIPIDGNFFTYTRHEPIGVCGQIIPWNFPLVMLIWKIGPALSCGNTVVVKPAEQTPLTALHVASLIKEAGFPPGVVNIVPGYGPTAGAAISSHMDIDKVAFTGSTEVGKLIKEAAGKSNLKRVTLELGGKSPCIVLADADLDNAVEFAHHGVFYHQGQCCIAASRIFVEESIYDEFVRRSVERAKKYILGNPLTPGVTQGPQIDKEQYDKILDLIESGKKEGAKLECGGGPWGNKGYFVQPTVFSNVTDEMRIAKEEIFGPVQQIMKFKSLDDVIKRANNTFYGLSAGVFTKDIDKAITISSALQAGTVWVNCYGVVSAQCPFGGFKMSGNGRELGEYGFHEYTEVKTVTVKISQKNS
# PNC inhibitor = blocks assembly of the perinucleolar compartment; activity change (PNC), negative = inhibition, % at 10 µM; 140,000 compounds, 3.1% hits; AID 2417; PC3M PTB-GFP, PNC prevalence imaging, 16 h; active compounds read low;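 active = readout at or below -70, meaning at least 70% loss of cells showing the perinucleolar compartment, a nuclear body marking cancer cells; inconclusive = readout between -30 and a set limit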;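 note: plate controls were DMSO wells for no effect and camptothecin positive control wells for full effect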
#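 Read-out is percentage of cells bearing a perinucleolar compartment, from automated 20x imaging of fixed, Hoechst-stained PC3M PTB-GFP cells. Cells were seeded 4 h, then exposed 16 h to compound (23 nl of library stock) in duplicate plates.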
# HTT cytoprotect = cytoprotection in Huntington HTT-Q103 PC12 cell model | Potency, µM (top dose mostly 56.4 µM), inactives show cytoprotection (ATP increase), hits mostly activators | PC12 HTT-Q103 induced, cytoprotection, ATP luminescence, 40 h | 230,000 compounds, 0.14% hits; note: potency is the fitted concentration of half-maximal effect; % of control where 0% means no effect; nearly all actives have a fitted effect of over 45% in size
#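 Cells were plated at 1500 per well in phenol red-free DMEM with 5% equine and 5% calf serum. Tebufenozide (100 nM final) and compounds were added, then ATPlite reagent, and luminescence was read.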
# HPGD block = HPGD (human) dehydrogenase inhibition | P15428 | Potency, µM, inactives show top-dose activity change, negative = inhibition, most hits filed as inhibitors | purified HPGD, NADH fluorescence kinetic, PGE2 substrate | 150,000 compounds, 4.3% hits; active = well fitted inhibition curve with a large enough effect, not every such curve was filed as active; inconclusive = small, poorly fitted or top-dose-only effect, or another doubt; inactive = no such curve, though single readings can be large or run the other way; note: potency is the fitted concentration of half-maximal effect; % is set by controls: 0 for no effect and ±100 for the full control effect
# Target sequence (P15428 whole entry, looked up): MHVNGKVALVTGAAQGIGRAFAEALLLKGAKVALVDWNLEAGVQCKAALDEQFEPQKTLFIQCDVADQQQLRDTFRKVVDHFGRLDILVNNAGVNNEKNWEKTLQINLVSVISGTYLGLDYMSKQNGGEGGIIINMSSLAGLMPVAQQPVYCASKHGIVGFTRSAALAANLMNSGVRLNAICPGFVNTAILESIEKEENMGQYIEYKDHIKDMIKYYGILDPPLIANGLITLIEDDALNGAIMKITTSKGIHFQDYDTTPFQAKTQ
#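 20 nM HPGD preincubated 15 min at room temperature with compound in 50 mM Tris-HCl pH 8, 0.01% Tween 20. Started with 1 mM NAD+ and 30 uM prostaglandin E2; NADH fluorescence (360/450 nm) read 5 times over 30-s intervals, last minus first.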
# * = called active by the depositor; u = inconclusive; x = no result shown; [ ] = remark or other dose. Unless noted, calls come from the whole dose curve; as a rule, active = well fitted curve in the direction sought with a large enough effect; inconclusive = small, poorly fitted or top-dose-only effect, or another doubt; inactive = no such curve, though single readings can be large; an effect the other way counts as inactive or inconclusive.
SMILES,CBFb RUNX1 block,HTT aggregate,ALDH1A1 block,PNC inhibitor,HTT cytoprotect,HPGD block
CC(C)(C)CC(=O)Nc1nnc(C(F)(F)F)s1,3.4%,-15.3%,2.4%,u,21.2%[10 µM],-0.5%
Cc1cc(=O)oc2cc(OCc3nnc(-c4ccccc4Br)o3)ccc12,0.0%,-19.1%,u,13.1,-18.4%,u
O=C1C(O)=C(O)C(=O)C(O)=C1O,u,16.7%,u,x,u,-16.7%
CCOC(=O)C1=C(C)NC(=O)NC1c1ccc(OCC(N)=O)cc1 (configuration not stated),-1.1%,-14.1%,7.8%,-100.0*,41.7%[10 µM],-12.4%
CCCOc1ccc(N2C(=O)C3ON(c4ccccc4)C(c4ccc(O)c(OC)c4)C3C2=O)cc1 (configuration not stated),-2.0%,4.6%,31.6µM*,u,-8.3%[10 µM],-2.4%
CCCCCCCCCCCCCCCC(=O)OC(C)C,x,2.7%,x,x,-6.9%,x
O=[N+]([O-])c1cc(-c2ccc(C(=S)N3CCOCC3)o2)ccc1Cl,u,-1.0%,3.98µM*,x,-30.3%,x
N=c1ccn(CC(=O)c2ccc(-c3ccccc3)cc2)cc1,-9.4%,-42.7%[9.22 µM],-12.8%,x,-64.7%[10 µM],x
CN(C)C(=O)c1ccc(NC(=O)c2ccccc2Sc2ccccc2C#N)cc1,0.4%,-0.2%,-11.5%,34.4,-10.2%[10 µM],17.8µM*
Cc1cc[n+](-c2ccccc2)c2ccccc12,u,u,-4.9%,x,-15.0%[10 µM],x
CCOC(=O)C1=C(c2ccccc2)NC(=O)NC1c1ccc(N(C)C)cc1 (configuration not stated),3.0%,22.3%,14.1µM*,-100.0*,16.5%,-8.4%
CC1=C(C(=O)OCc2ccc3c(c2)OCO3)C(c2ccc(Cl)cc2)NC(=O)N1 (configuration not stated),-1.7%,1µM*,-0.7%,-16.3,-3.0%,-10.8%
CC(=O)Nc1ncc([N+](=O)[O-])s1,x,11.7%,x,x,24.5%,x
CCN(CC)c1nc(-c2ccccn2)nc(-c2ccccc2)c1C#N,-8.8%,5.01µM*,-8.7%,x,-124.2%,x
CCOC(=O)c1cnc(-n2nc(C)cc2C)nc1NCCc1ccccc1,u,12.6µM*,u,u,-69.9%,-16.4%
CN(C)/C=N/S(=O)(=O)c1ccc(Cl)c(Cl)c1,-0.4%,-9.6%[9.22 µM],8.3%,x,-12.4%[10 µM],x
Cc1c(CN2CCC(CO)(Cc3cccc(C(F)(F)F)c3)CC2)c2ccccc2n1C,4.4%,u,6.8%,x,-74.5%,x
S=C1SCN(Cc2ccccc2)CN1Cc1ccccc1,x,u,x,x,-67.8%,x
CC1(C)CC(=O)C(C=NCCN2CCN(C3CC(=O)N(c4ccc(Cl)c(Cl)c4)C3=O)CC2)=C(O)C1 (configuration not stated),-3.6%,-3.1%[9.22 µM],22.4µM*,x,-12.8%[10 µM],x
COc1cccc(C(C2=C(O)CC(C)(C)CC2=O)C2C(=O)CC(C)(C)CC2=O)c1 (configuration not stated),-5.9%,-9.4%,13.5%,54.6,22.0%[10 µM],-5.0%
CCOC(=O)N1CCC(NC(=O)CCN2C(=O)COc3ccccc32)CC1,6.4%,-4.0%,1.4%,-80.3*,13.1%[10 µM],-6.3%
C=CCSSSCC=C,-11.2%,-38.9%,12.6µM*,x,-34.4%,28.2µM*
COc1cc(C)ccc1OCCOc1c(C)cc(Cl)cc1Cl,16.0%,0.7%,13.7%,-5.5,u,-12.6%
O=C1c2cccc3c2[C@@H](CCC3)CN1[C@@H]1CN2CCC1CC2,x,-17.0%,x,x,-37.3%,x
CC(=O)Nc1cc(-c2ccc(Cl)cc2)[nH]n1,-0.5%,0.3%[9.22 µM],4.5%,x,25.7%[10 µM],x
SMILES,CBFb RUNX1 block,HTT aggregate,ALDH1A1 block,PNC inhibitor,HTT cytoprotect,HPGD block
CCC(=O)Nc1cc(C(=O)O)ccc1S(=O)(=O)c1ccc(C)cc1,-22.0%,12.2%,14.7%,-29.3,x,-20.8%
CCCC[C@H](NC(=O)[C@H](CC(C)C)NC(=O)CNC(=O)[C@@H](NC(=O)[C@H](Cc1ccccc1)NC(=O)[C@H](CO)NC(=O)[C@@H](N)CC(=O)O)C(C)C)C(N)=O,11.0%,x,x,x,x,x
Cc1nn(-c2ccccc2)c(Cl)c1/C=N/NC(N)=O,12.1%,-23.9%[9.22 µM],x,x,14.2%[10 µM],x
Cc1sc(NC(=O)C2CCCO2)c(C(N)=O)c1C (configuration not stated),-3.6%,-2.7%,11.2µM*,34.2,0.9%[10 µM],28.2µM*
O=C(O)C(Cc1ccccc1)Cc1ccccc1,x,x,9.9%[13.5 µM],x,-6.0%[10 µM],-9.4%
O=C(Cn1cnc2ccccc2c1=O)Nc1nnc(SCc2ccccc2)s1,-0.8%,9.4%,9.4%,17.4,24.2%,22.4µM*
COCCn1c(NC(=S)NC(=O)C23CC4CC(CC(C4)C2)C3)cc(=O)[nH]c1=O,10.3%,-9.4%[9.22 µM],x,x,2.2%[10 µM],x
COC(=O)C(C(=O)OC)[C@@H]1O[C@@]23COC=C[C@]2(C)[C@H]3c2ccccc21,-3.2%,x,-8.2%,x,-23.8%,-4.4%
Cn1c(=O)[nH]c(=O)c2cc(C(=O)c3cc(F)ccc3O)cnc21,3.7%,-1.7%,7.6%,x,-6.4%,x
Cc1ccc2cc3cc(C(=O)N(CC(=O)NC4CCCC4)c4cccc(C)c4C)sc3nc2c1,-3.5%,-2.6%,7.7%,-106.3*,3.16µM*,u
COc1ccc(C(=O)OCC(=O)NCc2ccc3c(c2)OCO3)cc1[N+](=O)[O-],2.3%,-6.5%,5.01µM*,-106.6*,7.9%[10 µM],-2.1%
Cc1c(Cl)cccc1-n1nnnc1-c1cccs1,2.8%,-17.4%,11.2µM*,u,15.3%[10 µM],-5.7%
CC1CCC2C(=O)N3C(CCC(C)C3c3ccccc3Br)C(=O)N2C1c1ccc(C#CCN(C)C)cc1 (configuration not stated),9.9%[13.1 µM],x,3.55µM*,x,0.4%[10 µM],x
COc1cccc(C=NC=Nc2cccc(OC)c2)c1,21.2%[21.7 µM],x,-4.4%,x,-2.0%,-10.8%
Cc1nc2c(sc3nc4c(cc32)COC(C)(C)C4)c(=O)o1,1.8%,-3.4%,28.2µM*,-16.5,12.1%[10 µM],-21.8%
O=C(O)c1ccc(CSc2n[nH]c(-c3ccco3)n2)cc1,-10.8%,21.3%,u,24.8,-8.1%,2.82µM*
